Measured values: ChEMBL document CHEMBL3988442, “University of Dundee, Small-Polar-MMV Screening Library” (2021)
The campaign covered roughly 69,000 compounds. About 950 (1.4%) showed an effect of 50% or more. The sample holds strong results, similar compounds and a random draw of the others, so the mix is not that of the screen.

Tested on: Mycobacterium tuberculosis
Test: Cornell M. t heat shock assay; note: in the data most compounds retested in dose-response had high values
Type: functional, organism-based
Design: dose or concentration left out as unconfirmed

SMILES	Percent Effect [%]
CCN(C(=O)c1nc2c(s1)CCCN2Cc1ccccc1)C(C)C	52.41
Cn1ncc2c1NC(=O)CC2c1ccccc1Cl (stereo not drawn)	-2.735
Cc1ccsc1-c1cccc(-c2ccn(CC3CCNC3)n2)c1 (stereo not drawn)	84.67
COCCN(C)c1ccc(NCc2cccnc2)nc1	21.66
Cn1nccc1-c1nnn2c1COCC(CNC1CCOCC1)C2.O=C(O)C(F)(F)F.O=C(O)C(F)(F)F (stereo not drawn)	3.559
CCN1C(=O)CC(N(C)Cc2nc3ccccc3c(=O)[nH]2)C1=O (stereo not drawn)	16.93
COc1nccnc1-c1cc(NC2CCCC2)nc2[nH]ccc12	103.35
CCN1CC[C@@H]2OC[C@H](C(=O)NCc3cccs3)C[C@@H]2C1	64.41
Cc1cnn(CC2CCCN2Cc2nccn2C)c1 (stereo not drawn)	15.87
COCCN1CCC2(CCN(c3ncccn3)CC2)C1=O.O=C(O)C(F)(F)F	-21.42
O=C(c1cccnc1O)N1CCN(CCc2cccs2)CC1	3.025
CN(C)C(=O)COCC1CN(Cc2ccoc2)Cc2ncn(C)c21.O=C(O)C(F)(F)F.O=C(O)C(F)(F)F (stereo not drawn)	-26.5
Cc1cc(N(C)Cc2cc(C)on2)n2nc(C)c(C)c2n1	82.43
COCC(=O)N1CCC(c2cc3ncccc3c(O)n2)CC1	10.22
Cc1cccc(N2CCc3ncc(CNS(C)(=O)=O)n3CC2)n1.O=C(O)C(F)(F)F	-36.69
Fc1ccc(-c2n[nH]cc2CNCCn2cccn2)cc1	11.69
CCN(Cc1ccc(C(C)=O)cc1)CC1CCOCC1	5.377
Cc1cccnc1N1CC2(CCN(Cc3cccnc3)C2)C1.O=C(O)C(F)(F)F.O=C(O)C(F)(F)F.O=C(O)C(F)(F)F	-27.63
OC1(CN2CCOC(CNc3cccnn3)C2)CCCCC1 (stereo not drawn)	9.895
CC(=O)N(C)[C@H]1CC[C@]2(CC1)CNC(=O)c1cc(C)ccc1O2	5.316
O=C(O)C(F)(F)F.O=C(c1ccoc1)N1CC[C@@H]2O[C@@H](COCCN3CCCC3)CC[C@@H]21	-1.941
Cc1cnn(CC2CN(Cc3nc(-c4ccoc4)no3)CCO2)c1 (stereo not drawn)	8.998
NCCc1nc(N(Cc2cncs2)C2CC2)c2ccccc2n1	-30.71
Cc1cc(NC(=O)CCc2ccsc2)n(C)n1	89.31
CCC(=O)N1CCC2(CC1)COCCN2Cc1ccc(F)cc1.O=C(O)C(F)(F)F	-30.34
Cc1nc(C)n(CC2CCCN2Cc2nc(C)c3ccccc3n2)n1 (stereo not drawn)	-0.1749
CN(C(=O)C(c1c(F)cccc1Cl)N(C)C)c1nccs1 (stereo not drawn)	-3.774
CCOCCCn1c(NC(=O)c2scnc2C)nc2ccccc21	84.26
